# Data taken from PubChem BioAssay.
# Assay: probe aDKK1 binding to arrayed compounds – biochemical, biotinylated probe, 635/667 nm fluorescence, primary screen (AID 1099);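 also: score merges 667nm spot fluorescence with signal to noise across triplicate slides; reference of the scale not given here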
# Conditions: small-molecule microarray, higher = more signal
row,Compound,composite z-score
1,CCCCOC(OCCCC)C(O)CSc1ccc2ccccc2c1 (stereo unspecified),0.166
2,CCOC(=O)CCN1C(=O)[C@H]2[C@H]3[C@H](O)[C@H](O)CC(=O)[C@@H]3CC[C@H]2C1=O,-0.0674
3,CON=C(C)CCN1CCCc2nc(C)c(C)cc21,-0.117
4,COC(=O)CC=C1c2ccccc2[C@H](OC)[C@H]1C,-0.314
5,C=CC[C@@H]1C=C[C@H](ON=C[C@@H](NS(=O)(=O)c2ccc(C)cc2)[C@H](C)C=CCC(=O)OC)[C@@H](CO)O1,-0.353
6,O=C1C=C[C@@H](O)[C@@H]2[C@@H]3C(=O)N(c4cccc(Oc5ccccc5)c4)C(=O)[C@@H]3CC[C@@H]12,-0.147
7,C=CC[C@@H]1C=C[C@H](Oc2ccc(C)cc2)[C@@H](COC(=O)NCc2cccc3ccccc23)O1,-0.129
8,O=C1[C@H]2[C@H]3[C@H](O)[C@H](O)CC(=NOCc4ccccc4)[C@@H]3CC[C@H]2C(=O)N1c1cccc(Oc2ccccc2)c1,-0.173
9,CCCC[C@H]1CN2[C@@H](CC[C@@H](C)[C@@H]2c2ccc(Br)cc2)C(=O)O1,-0.1
10,CCOC(=O)[C@H](Cc1ccccc1)NC(=O)CCC1CC(OC(=O)NCc2cccc3ccccc23)CC2(CCCC(COC(=O)NCc3ccc4c(c3)OCO4)O2)O1 (stereo partly specified),-0.0102
11,CC(C)(C)N1C(=O)[C@H]2[C@H]3[C@H](O)[C@H](O)CC(=NNC(=O)OCc4ccccc4)[C@@H]3CC[C@H]2C1=O,-0.348
12,COc1ccc(OC[C@@H]2CC3[C@@H](c4ccc(Br)cc4)[C@H](C)CC[C@H]3C(=O)O2)cc1 (stereo partly specified),-0.436
13,CC(C)=CCCC(C)=CCON=C1C[C@@H](O)[C@@H](O)[C@@H]2[C@@H]3C(=O)N(c4cccc(Oc5ccccc5)c4)C(=O)[C@@H]3CC[C@H]12,-0.183
14,CCN1C(=O)[C@H]2[C@H]3[C@H](O)[C@H](O)CC(=NO[C@H](C)c4cn([C@H](CO)Cc5ccccc5)nn4)[C@@H]3CC[C@H]2C1=O,0.245
15,C#CCCCON=C1C[C@@H](O)[C@@H](O)[C@@H]2[C@@H]3C(=O)N(C[C@@H]4CCCO4)C(=O)[C@@H]3CC[C@@H]12,-0.244
16,COC(=O)CC=C[C@@H](C)[C@@H](C=NOC[C@@H](O)COCc1ccco1)NS(=O)(=O)c1ccc(C)cc1,-0.87
17,CC(=O)OC[C@H]1O[C@H](CC=NO[C@@H](C)c2cn([C@H](CO)Cc3ccccc3)nn2)C=C[C@@H]1OC(C)=O,0.101
18,CCc1cc2c(nc1CC)CCN(CCC(C)=NO[C@@H]1O[C@H](COC(C)=O)[C@@H](OC(C)=O)[C@H](OC(C)=O)[C@H]1OC(C)=O)C2,-0.0154

row,Compound,composite z-score
1,CC(C)(C)N1C(=O)[C@H]2[C@@H]3C(=CC[C@H]2C1=O)C(=O)[C@H]1O[C@H]1[C@H]3O,-0.366
2,CC(C)=NOC(C)CN1CCCCc2nc(C)c(C)cc21 (stereo unspecified),-0.261
3,Cc1ccc2[nH]c3nc(CCCn4ccnc4-c4ccccc4)nnc3c2c1,-0.28
4,COc1ccc(COC(=O)NN=C2C[C@@H](O)[C@@H](O)[C@@H]3[C@@H]4C(=O)N([C@@H](C)c5ccccc5)C(=O)[C@@H]4CC[C@H]23)cc1,-0.121
5,COC(=O)CC=C[C@@H](C)[C@@H](C=NOC(C)CN1CCCCc2nc(C)c(C)cc21)NS(=O)(=O)c1ccc(C)cc1 (stereo partly specified),-0.0704
6,CO[C@@H]1COC(=O)[C@H](CCSC)NC(=O)CC=C[C@@H](C)COC(=O)[C@@H]2CCCN2C(=O)CC=C[C@H]1C,-0.337
7,COC(=O)[C@H](C)NC(=O)CC=C[C@@H](C)[C@@H]1C=C[C@H](O)[C@@H](CO)O1,-0.607
8,CO[C@@H](C(C)C)[C@@H](C)C1OC(=O)CC1O (stereo partly specified),-0.148
9,COc1ccc(OC[C@@H](CO)OC)cc1,-0.233
10,COC(=O)[C@H](C)NC(=O)CCC1CC(OC(=O)NCc2ccc3c(c2)OCO3)CC2(CCCC(COC(=O)NCCC(C)C)O2)O1 (stereo partly specified),-0.076
11,COc1cccc([C@H]2Oc3ccc(OC)cc3C(=NO[C@@H](C)c3cc(-c4c(C)cc(C)cc4C)no3)[C@@H]2O)c1,0.838
12,CCOC(=O)CCN1C(=O)[C@H]2[C@H]3[C@H](O)[C@H](O)CC(=NNC(=O)OCC)[C@H]3CC[C@H]2C1=O,-0.55
13,O=C1[C@H]2[C@H]3[C@H](O)[C@H](O)CC(=NOC[C@@H](O)COCc4ccco4)[C@@H]3CC[C@H]2C(=O)N1Cc1ccc2c(c1)OCO2,-0.387
14,CC(=O)OC[C@H]1O[C@H](CC=NO[C@@H](C)c2cc(-c3c(C)cc(C)cc3C)no2)C=C[C@@H]1OC(C)=O,-0.341
15,CCO[C@H](c1cc(OC)cc([N+](=O)[O-])c1OC)[C@H](C)[C@@H](OC)[C@H](C)C=CCC(=O)OC,0.481
16,COC(=O)[C@H](C)NC(=O)CCC1CC(OC(=O)NCc2ccc3c(c2)OCO3)CC2(CCCC(COC(=O)NCCc3ccc(Cl)cc3)O2)O1 (stereo partly specified),-0.146
17,COc1ccc(COC(=O)NN=C2C[C@@H](O)[C@@H](O)[C@@H]3[C@@H]4C(=O)N(c5cccc(Oc6ccccc6)c5)C(=O)[C@@H]4CC[C@H]23)cc1,0.543
18,COc1cccc([C@H]2Oc3ccc(OC)cc3C(=NOCC[C@@H]3C=C[C@H](OC(C)=O)[C@@H](COC(C)=O)O3)[C@@H]2O)c1,0.0266
